A selection: hits, their analogues and other compounds. The true share with any hit is near 7.8%.
MARV entry inh: blocks Marburg virus binding to or entry into cells; Marburg virus pseudotyped entry inhibition, cell reporter; 1.8% of 300,000 active; Potency, µM (top dose mostly 37.8 µM), usual class: inhibitors; calls by dose curve; tested in HEK293 cells
HCV inh: blocks hepatitis C virus | Huh7.5.1 HCVcc-Cre infection, luciferase reporter, 44 h | Potency, µM (doses to about 41.8 µM), actives largely listed as inhibitors | 3.4% of 340,000 active | AID 651820; active = well fitted inhibition curve with a large enough effect; inconclusive = small, poorly fitted or top-dose-only effect, or another doubt; inactive = no such curve, though single readings can be large or run the other way
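Seed cells (1,000/well) for 4 h; treat with compound and infect with HCVcc-Cre, moi about 0.5. Incubate 44 h, then detect luciferase activity.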
HCMV inh: blocks human cytomegalovirus replication; HFF cells, HCMV-luciferase reporter, 72 h; stronger effect = lower value; 4.5% of 410,000 active; AID 1259415; activity change, negative = inhibition, % at 57.5 µM; in the data active = activity change below about -60%; inconclusive = no clear call, values can overlap the other calls; inactive = above about -39%
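Screen run at 2 compound doses on HFFs infected with reporter HCMV, MOI 1 PFU/cell. Luciferase activity from cell lysates at 72 h post infection gave inhibition relative to buffer-only and Salinomycin wells.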
Vaccinia mCherry: inhibitors of vaccinia virus infection (mCherry reporter signal). Vaccinia virus mCherry reporter infection, fluorescence. Potency, µM (doses to about 36.5 µM), most hits filed as inhibitors. 0.63% of 310,000 active. AID 720579; calls by dose curve; tested in A549 cells; note: nearly all actives have a fitted effect of over 35% in size
VACV Venus inh: inhibitors of vaccinia virus (Venus reporter). Vaccinia virus Venus reporter expression, fluorescence. Potency, µM (series often up to 36.5 µM), actives largely listed as inhibitors. AID 720580. 0.46% of 330,000 active; calls by dose curve; tested in A549 cells; note: nearly all actives have a fitted effect of over 30% in size
LASV entry inh: blocks Lassa virus binding to or entry into cells | Lassa virus pseudotype entry inhibition, cell reporter | Potency, µM (highest dose often 37.9 µM), hits mostly inhibitors | 1.2% of 300,000 active; calls by dose curve; tested in HEK293 cells; note: nearly all actives have a fitted effect of over 50% in size
Each line names hits and unclear results; the compound was inactive in the other large screens; ! = repeats disagree.

O=[S+]1([O-])C[C@H](N2CC[C@@H](O)C2)[C@H](COCc2ccccc2)N1	none (no result: MARV entry inh, HCV inh, HCMV inh, Vaccinia mCherry, VACV Venus inh)
COC(=O)CCC(C)C1CCC2C3CC[C@H]4CC(O)CC[C@@]4(C)C3CC(O)[C@]12C (some centres undefined)	Vaccinia mCherry inconclusive, VACV Venus inh 10µM (no result: MARV entry inh, HCV inh, HCMV inh, LASV entry inh)
CCOC(=O)c1cnc2ccc(Cl)cc2c1N1CCN(C)CC1	none
COC(=O)C1OC2(OC1C(=O)OC)c1ccccc1-c1ccccc12 (centres undefined)	none (no result: Vaccinia mCherry)
C=CCNC(=O)Cc1c(OC)ccc2cc(Br)ccc12	HCV inh 10µM (no result: LASV entry inh)
COc1cc(OC)c(C2=Nc3ccc(Br)cc3C(c3ccccc3)N2CC(=O)NN)cc1OC (centres undefined)	HCMV inh -68 (no result: MARV entry inh, Vaccinia mCherry, VACV Venus inh, LASV entry inh)
CC(=O)Nc1sc2c(c1CN1CCN(c3ccc(F)cc3)CC1)CCCC2	MARV entry inh 10µM, HCV inh inconclusive, LASV entry inh inconclusive
CN(C)S(=O)(=O)c1cccc(NC(=O)c2ccc(N3CCCC3=O)cc2)c1	HCV inh 22.4µM (no result: MARV entry inh, Vaccinia mCherry, VACV Venus inh, LASV entry inh)
Cn1c(=O)c2c(nc(NCC3CCCC(CN)C3)n2Cc2ccc(Cl)cc2Cl)n(C)c1=O (centres undefined)	HCV inh 11.2µM, HCMV inh -99.2 (no result: MARV entry inh, Vaccinia mCherry, VACV Venus inh, LASV entry inh)
CCCCCCc1ccc(-c2ncc(N)cn2)cc1	HCV inh 5.6µM (no result: Vaccinia mCherry, VACV Venus inh)
Cc1cc(N2CCCCC2)nc2ccc(NC(=O)c3cccc(F)c3)cc12	MARV entry inh inconclusive, HCMV inh -80, LASV entry inh inconclusive (no result: HCV inh)
Nc1ccc(Cn2ccc3c4c(N)nc(N)nc4ccc32)cc1	MARV entry inh inconclusive, HCV inh inconclusive, HCMV inh -99, Vaccinia mCherry 0.35µM, VACV Venus inh inconclusive, LASV entry inh inconclusive
O=C(CCc1ccccc1)NNC(=O)c1ccccn1	HCV inh inconclusive, HCMV inh -75 (no result: MARV entry inh, Vaccinia mCherry, VACV Venus inh, LASV entry inh)
O=C(NNC(=S)NC(=O)c1ccccc1)c1ccc([N+](=O)[O-])cc1	none (no result: MARV entry inh, Vaccinia mCherry, VACV Venus inh, LASV entry inh)
CCCN1CCC(=O)N(CCC#N)CC1	none (no result: MARV entry inh, HCV inh, HCMV inh, LASV entry inh)
C[C@]12C[C@@](C)(C=C1C=Cc1ccccc1)C(=O)C[C@H]2c1ccccc1	none (no result: HCV inh, HCMV inh, Vaccinia mCherry, VACV Venus inh, LASV entry inh)
CCN1CCN(CC(=O)N2N=C(c3cccs3)CC2c2ccc(OC)c(OC)c2)C(=O)C1=O (centres undefined)	none
Cc1ccc(S(=O)(=O)N2CCOCC2)cc1C(=O)Nc1ccccc1C(=O)O	LASV entry inh inconclusive (no result: HCV inh)
N#C/C(=C\c1cccc([N+](=O)[O-])c1)C(=O)NCc1cccnc1	LASV entry inh inconclusive
O=C1C(=O)C(c2ccc(O)cc2O)Oc2cc(O)cc(O)c21 (centres undefined)	none (no result: MARV entry inh, HCV inh, HCMV inh, LASV entry inh)
O=Nc1c(-c2c(O)[nH]c3cc(Br)ccc23)[nH]c2ccccc12	MARV entry inh inconclusive, HCV inh 5.6µM, HCMV inh -68, Vaccinia mCherry inconclusive, LASV entry inh inconclusive
Cc1ccc(C)c(C(=O)c2c(N)c(-c3nc(-c4ccc5c(c4)OCO5)cs3)c3ccccn23)c1	none (no result: HCV inh)
CC1CN(S(=O)(=O)c2ccc(C(=O)Nc3nc(-c4cc5ccccc5o4)cs3)cc2)CC(C)O1 (centres undefined)	MARV entry inh inconclusive, HCV inh inconclusive, Vaccinia mCherry inconclusive, LASV entry inh inconclusive
O=C(Nc1cccc2c1CCCC2)N1CCOc2ccc(Cl)cc21	none (no result: MARV entry inh, HCV inh)
Cc1cccc(C(=O)Oc2c(Br)cc(Br)cc2/C=N/NC(=O)c2ccncc2)c1	MARV entry inh inconclusive, HCMV inh -71
O=C(NNC(=O)C(c1ccccc1)c1ccccc1)c1ccccn1	MARV entry inh 4.6µM, HCV inh 6.3µM, HCMV inh -97, Vaccinia mCherry inconclusive, VACV Venus inh inconclusive, LASV entry inh inconclusive
CN(C)S(=O)(=O)c1ccc(S(=O)(=O)N2CCCC(C(=O)NC3CC3)C2)cc1 (centres undefined)	HCV inh inconclusive (no result: LASV entry inh)
O=C(NNC(=S)Nc1ccc(Cl)c(Cl)c1)c1ccccn1	HCV inh 4.5µM, HCMV inh -82, Vaccinia mCherry inconclusive, VACV Venus inh inconclusive (no result: MARV entry inh, LASV entry inh)
Cc1nn2c(N3CCN(C4CCCC4)CC3)cc(C(C)(C)C)nc2c1-c1ccccc1	none (no result: Vaccinia mCherry, VACV Venus inh)
Cc1ccc2c(c1)c(=O)c1ccccc1n2CCCC(=O)Nc1ccc(C)c(C)c1	HCMV inh -61, Vaccinia mCherry inconclusive, LASV entry inh inconclusive (no result: MARV entry inh, HCV inh)
Cc1sc2ncn(CC(=O)N3CCN(c4ccc(Cl)cc4)CC3)c(=O)c2c1S(=O)(=O)N1CCN(c2ncccn2)CC1	Vaccinia mCherry inconclusive (no result: HCV inh)
Cc1cc(-c2ccc(Br)s2)nc(-n2cccc2)n1	HCV inh 11.2µM
Cc1ccc(C(=O)NC(=S)NNC(=O)c2ccccc2)cc1	none (no result: MARV entry inh, Vaccinia mCherry, VACV Venus inh, LASV entry inh)
CC(=O)N1/C(=C/c2ccc(N(C)C)cc2)C(=O)c2ccccc21	MARV entry inh 13µM, LASV entry inh inconclusive
N#Cc1nc(COc2ccc(-c3ccccc3)cc2)oc1NCCCN1CCOCC1	MARV entry inh inconclusive, HCV inh inconclusive, VACV Venus inh inconclusive, LASV entry inh inconclusive
O=C(Nc1ccc2oc(-c3ccccc3)nc2c1)c1ccncc1	MARV entry inh inconclusive, HCV inh 10µM (no result: Vaccinia mCherry)
CC(=O)Nc1cccc(-c2nnc(-c3ccccc3)o2)c1	MARV entry inh inconclusive
O=C(COc1cccc(NC(=O)c2cccc([N+](=O)[O-])c2)c1)c1ccc(Br)cc1	MARV entry inh inconclusive, HCV inh 14.1µM, HCMV inh -72.8, VACV Venus inh inconclusive, LASV entry inh 22.4µM (no result: Vaccinia mCherry)
O=C1NC(=S)N/C1=C/c1ccc(-c2c(Br)cc([N+](=O)[O-])cc2Br)o1	HCV inh 8.9µM (no result: HCMV inh, Vaccinia mCherry, VACV Venus inh, LASV entry inh)
CC1OC(OC2C=C3CCC4C(CCC5(C)C(c6ccc(=O)oc6)CCC45O)C3(C)CC2)C(O)C(OC2OC(CO)C(O)C(O)C2O)C1O (centres undefined)	MARV entry inh inconclusive, HCV inh 15.8µM, HCMV inh -97.4, Vaccinia mCherry 0.282µM, VACV Venus inh 0.0032µM, LASV entry inh inconclusive
COc1ccc(OC)c(NC(=O)c2cc(-c3cc(Cl)ccc3O)n[nH]2)c1	MARV entry inh inconclusive, HCV inh 7.1µM, HCMV inh inconclusive, LASV entry inh inconclusive (no result: Vaccinia mCherry, VACV Venus inh)
CC[n+]1c(/C=C/N(C)c2ccccc2)oc2ccc(F)cc21	MARV entry inh inconclusive, HCV inh inconclusive, HCMV inh -85, LASV entry inh inconclusive
C=C1CCC[C@]2(C)C[C@H]3OC(=O)C(CN4CCCCC4CO)[C@H]3CC12 (some centres undefined)	MARV entry inh 11µM, HCMV inh -92, Vaccinia mCherry 3.2µM, VACV Venus inh 2.5µM
CCOC(=O)C1=C(CN2CCCCC2)NC(=O)NC1c1ccc(C)cc1 (centres undefined)	none (no result: HCV inh)
C=CC[C@@H]1C=C[C@@H](Oc2ccc(OC)cc2)[C@@H](CO)O1	none (no result: HCV inh, HCMV inh, Vaccinia mCherry, VACV Venus inh, LASV entry inh)
CCC1CCc2nc3sc(C(=O)Nc4ccc(C)cc4)c(N)c3cc2C1 (centres undefined)	none (no result: HCV inh)
CCC(Oc1ccccc1)C(=O)Nc1cc(-c2ccccc2F)nn1-c1ccccc1 (centres undefined)	none (no result: MARV entry inh, HCV inh)
COc1ccc(Nc2nccc3c2cc(-c2ccccc2OC)n3C)cc1	HCMV inh -67.2 (no result: MARV entry inh, HCV inh, Vaccinia mCherry, VACV Venus inh, LASV entry inh)

Screening data from PubChem.
